Measurements published in the supplement of paper PMC12632987.
The full ranking holds about 1,800 sequences; the median of “median log2 fold change of GCK-ALFA target abundance (FLAG IP / Myc IP barcode read proportion)” is about 0.14, and the lowest 2% start at about -0.84. Shown is part of a subset that was picked to be rich in the lowest values.

B1: traf2_out_17_178_1659 (protein)
chain: NKEEARAEISAATDELIDLTEATADRLLAILEADGTASPEELAALREARRLGSATTTRALMEAAVPRSPRSAEVAALLDDFTKRSGELAKKIAEAYKKYE
B2: traf2_out_8_174_2574 (protein)
chain: SERERLRIVSEVLTEFADILDEAEERLEALKDLPLEELRKESQKILDEALKRIDEIEERRVKEVDEETAELIRRAARSAKQQLRNMVEGTIKRKELREKA
B3: traf2_out_11_169_824 (protein)
chain: AEAERNRKINDKALELNDKAKEKLKEFALELAKKAGLDVEEVKAIFEKHKGASLSAIAAALIEYFRSKGKEEEAEAVLKKYEELKDEINKEMAKFLKELE
B4: traf2_out_12_165_941 (protein)
chain: SMRERTEEIVRRAEEEIRRIADAAIAEIRANPDLTPEEVAALRERAVDEMVEVRQRALNELYKAGASIDELAEASERLRRVFDEARARLDAAAAEHLAAR
B5: traf2_out_11_169_848 (protein)
chain: EEEEKNRKIIDKALELNDKAKEELRAHALALAKKAGLDTAAVEAIFEANKGKSLSAVAAALIAWFKAQGKDAEAAAVEAKYEELKEKINKEMTKFLKELE
B6: traf2_out_6_169_2491 (protein)
chain: SMAEELKKEAERHLKTAKELYEIAKTIYNQAINNKNYENIDDYIEALETIKNAYKHHYDKAIEYYKKLGNEEEAEKLEKEKEKKLKEIDEMIKKLKELKK
B7: traf2_out_14_17_1291 (protein)
chain: DIIEKLEEILKTAKELAKKYPELKLELTQLERKAESALVLAEMYEEDPSYKPELIQGLKNLIKLAKEVAEKLKPISAEAVKKLEEMEETAKEILKEVEAE
B8: traf2_out_20_3_2179 (protein)
chain: EELEEELEEELEEALELIKEAAKLADEETAKKLEELAERLKESRELSYEDRLVELSEIRRELLELAEAAKAAGKEELAAVLEEAAEELNEAMNLVYEIIE
B9: traf2_out_20_38_2002 (protein)
chain: SMEEEEEERLKEIIDVANEAYDEATERIEALRAAGKSVEEIAAIVRAEVAELLDAAGLEEERDELLADIDRALSSPDALRLFARILARARALVKQKELNE
B10: traf2_out_20_38_2003 (protein)
chain: SEEEEEERKLEEIIEVANEAYDEATERIAAMVAAGKTVEEIAAEVRAEVTRLLDAAGLEEERDELLADIDRALASPNALRLFARILARARALVKQKELNK
B11: traf2_out_13_95_1094 (protein)
chain: SKEVAEKIMEIADKMLDESLEVLKKLLEEMKKKGKLEEEIKEVLELAENQSINEAIHKLKELAKKYPEVKELLEKAIEELEEIRRKAGKEVAKILKEEKE
B12: traf2_out_8_174_2572 (protein)
chain: DEEKRLKVVADFSTEMADILDEFEEELKKASDLPLEELKKKAEELKKEALEKIDKLKKEWEAKVDEETAKLVQRAANSAKQQIENMAKGAILRKELEDAA
B13: traf2_out_16_177_1462 (protein)
chain: ELDKIMDRIVVLSKIKRAAEYAIENKKEEAEKYLKEAEKEAEEAGDEEGLKKIKELKELMEKNTEEAKKKLKELAKEAQKEAGKLVDEAEALLKARAAAE
B14: traf2_out_20_38_2031 (protein)
chain: SEEEEEKKRLEEAIKVANDAYDRYTERFAALRAAGRTVEEMAAETRAEVRELLTAAGLEEEAEELIADIDLALGSPEAERLLVRILARAEALVWQKKKNE
B15: traf2_out_11_169_830 (protein)
chain: EEAEKNRKINDFALELEEKAKEEFKKFVLELAKEEGLDVEEIKKIFEENKNKSLSAIAAAVIEYFKSKGKEEAAEKVLKKYEELKEKINKEATEKIKELE
B16: traf2_out_6_156_2413 (protein)
chain: MVEKIFEETLKKVEELIKKLSKASEEKKISYISKIAGTVYKALQQLREAGASLEEIKEFSERLKKEIEKLLKEAGLDEKTRNLVLSSVNAVFTVAIEEAK
B17: traf2_out_18_167_1822 (protein)
chain: SAETEAEIERLTDELVRVSEIRRLALLALEALRTDPAAADAARDALIAALNEVPEFRPDAAALRAAPRAELPALLERIAERAQRRAQELYERREELKKKQ
B18: traf2_out_3_89_2308 (protein)
chain: MEERKKTIEEMEKQMEAYVKGFEKSAKFVAKQMLADGMSLDTLRGVLEAAKSALLEVLRETAKERGLSEEEIEKLLKKAEEELNKVVDEVVADAAAKRAA
B19: traf2_out_6_156_2410 (protein)
chain: MVDAIFKEALEKIEKEIKKLSEASEEKKIKYISNIAGTVYRALQQLRDAGASLAEIEAFAKKLKAEIEKKLKEAGLPEDTINLVLSSINAVFDVAIADAK
B20: traf2_out_13_95_1152 (protein)
chain: SKELAEKINQIADDMLDQVEAKLQALLEKMKAAGKGVEEVQKALDLARYRSVNEAIALLEELSKKYPEFKELFDATIKEIKAIIREAGRKVAELIKEEEA
B21: traf2_out_11_131_656 (protein)
chain: MDAVAMAESAAERVDERLEIAKTLSPEERLRLARQSLDSLEALAEYLKEHVKEMSKEDVEKAAKILRESAEKILEFSPEVEEEAKEVEEAIKKLLEAAKA
B22: traf2_out_20_38_2032 (protein)
chain: SEEEEEERRLEEAIEVANEAYDRYTARFEEWQAAGKTVEEIAEETKKEVKELLEKAGLEEEAKILIEDIDLALSSPDAVRLLVRILARAEALVWQKEKEK
B23: traf2_out_19_16_1989 (protein)
chain: SKEEAEKLKKEMNKYLDEALELAKEAVENLDELSREELMDKLVEISELMRKAKELLQKYLELNKDDEEERKKVTEEFDKKYDEIMKLMTIIVKKIEELLK
B24: traf2_out_11_155_670 (protein)
chain: SEKQKLNNELVNELTEIADELKEKVEKILKEAAAAHPEHAEELAAVIASGKTLSGRSFARLAAQKFRELGLEEEAKKVEELLEEAQKKMNEVVKKYEEKL
B25: traf2_out_3_89_2310 (protein)
chain: GAERERTIEEMRREMERYIRGFRKSAERVAKEMLEDGMSLETLRGVLEAAKSALLEVLRERMRERGLSEEEIEELLEEAGRELDKVVEEVVAEAEERRKA
B26: traf2_out_17_162_1600 (protein)
chain: SELEKFKEKIEKELEELEKERKELEKKLKEIDSLSKEELTDLLVEASEKRRKALELLEKLEENKEKLDKEFYEKYKKRAEEIAEEFQRIANEIMKKLEEK
B27: traf2_out_20_38_2010 (protein)
chain: SEEEKEKEKLEKLVEVANEAYDKYSAEFEKWKAEGKTVEEIAEEVKKRVKEKLSAAGLEEEAKILIEDIDLALSSPNAWRLLVRTLARADALVKQKELNK
B28: traf2_out_17_162_1551 (protein)
chain: SALEEELERLEEELRRLEEELERLKKELENLEKKSKEELTDLLVEASEARRRARELAERLRELEPLIGEERAGELRERAEEIAEELQRIANKIYKELEKK
B29: traf2_out_20_38_2037 (protein)
chain: SEEEEEEKKLQEVIDVANEALDKYEKKIAEWKAEGKTVEEIAEAAKEEVRRLLEEVGLEEEAEILVEDIDRALSSPDAERLIARILARAVALVKQKELNK

Target: T1, TRAF2, Q12933
T1 chain: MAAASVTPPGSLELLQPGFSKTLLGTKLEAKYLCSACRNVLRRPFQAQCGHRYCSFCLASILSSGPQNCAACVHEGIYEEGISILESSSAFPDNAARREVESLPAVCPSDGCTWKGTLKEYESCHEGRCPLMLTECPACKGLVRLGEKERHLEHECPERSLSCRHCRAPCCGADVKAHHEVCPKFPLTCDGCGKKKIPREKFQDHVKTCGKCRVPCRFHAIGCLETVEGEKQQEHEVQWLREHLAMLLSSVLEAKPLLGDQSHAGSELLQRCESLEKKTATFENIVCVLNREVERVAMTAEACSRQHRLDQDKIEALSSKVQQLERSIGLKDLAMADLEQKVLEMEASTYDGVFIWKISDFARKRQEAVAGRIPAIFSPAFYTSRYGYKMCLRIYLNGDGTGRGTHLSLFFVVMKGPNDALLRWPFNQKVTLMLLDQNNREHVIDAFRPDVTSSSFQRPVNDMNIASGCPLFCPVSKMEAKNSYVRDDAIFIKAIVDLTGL
Assay: median log2 fold change of GCK-ALFA target abundance (FLAG IP / Myc IP barcode read proportion) (log2 ratio); each designed protein is fused to an ALFA-tag nanobody in HEK293 cells to bring the named protein to FLAG-tagged glucokinase (GCK); Myc marks an untargeted standard; higher = target protein stabilised (more abundant)
Details: target protein: 3xFLAG-MCP-GCK-ALFA reporter; HEK293 landing pad (RPLP)
Summary of the method: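 Sequencing of reverse-transcribed, amplified circular RNA barcodes from anti-FLAG and anti-Myc immunoprecipitates provided the readout for an ALFA-nanobody-fused binder library recombined into HEK293 landing-pad cells. Those cells were induced with 2 μg mL^−1 doxycycline, transfected with a plasmid expressing a FLAG-tagged target and a Myc-tagged standard, and lysed after 48 h. Target abundance is the per-binder median log2 ratio of FLAG to Myc barcode read proportions. Only barcodes at a proportion of ≥10^−7 in both replicates and binders with ≥3 barcodes per replicate were kept, with a 10^−6 pseudocount added before the two replicates were pooled.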

| Binder | median log2 fold change |
| --- | --- |
| B1 | 0.0548 |
| B2 | -0.187 |
| B3 | 0.0712 |
| B4 | -0.0195 |
| B5 | -0.138 |
| B6 | -0.373 |
| B7 | 0.128 |
| B8 | -0.145 |
| B9 | -1.43 |
| B10 | -0.767 |
| B11 | -0.0821 |
| B12 | 0.209 |
| B13 | -0.0546 |
| B14 | -0.852 |
| B15 | 0.00164 |
| B16 | 0.231 |
| B17 | 0.336 |
| B18 | -0.103 |
| B19 | 0.298 |
| B20 | -0.574 |
| B21 | 0.344 |
| B22 | -1.23 |
| B23 | 0.137 |
| B24 | 0.263 |
| B25 | -1.13 |
| B26 | 0.0488 |
| B27 | -1.49 |
| B28 | 0.0543 |
| B29 | -1.45 |
